HCV inhibitor – blocks hepatitis C virus | hit rate 3.4% among 340,000 | Potency, µM (highest dose often 41.8 µM), usual class: inhibitors | Huh7.5.1 HCVcc-Cre infection, luciferase reporter, 44 h
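Seed cells (1,000/well) for 4 h; treat with compound and infect with HCVcc-Cre, moi about 0.5. Incubate 44 h, then detect luciferase activity.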
FMDV inh – antivirals against foot and mouth disease virus. FMDV antiviral cell-based qHTS. Potency, µM (top dose mostly 57.9 µM), most hits filed as inhibitors. hit rate 1.2% among 410,000. AID 1159524; calls by dose curve; tested in HEK293T cells; further: read-out not given here; nearly all actives have a fitted effect of over 45% in size
Vaccinia Venus – inhibitors of vaccinia virus (Venus reporter) | Vaccinia virus Venus reporter expression, fluorescence | Potency, µM (titrated, usually from 36.5 µM), usual class: inhibitors | hit rate 0.46% among 330,000 | AID 720580; calls by dose curve; tested in A549 cells; further: nearly all actives have a fitted effect of over 30% in size
Giardia FBPA inh – inhibitors of Giardia lamblia fructose-1,6-bisphosphate aldolase. hit rate 0.71% among 290,000. AID 2451. A8B2U2. Potency, µM (highest dose often 59.6 µM), most hits filed as inhibitors. purified Giardia FBPA; further: nearly all actives have a fitted effect of over 55% in size
Target sequence (A8B2U2 whole entry, looked up): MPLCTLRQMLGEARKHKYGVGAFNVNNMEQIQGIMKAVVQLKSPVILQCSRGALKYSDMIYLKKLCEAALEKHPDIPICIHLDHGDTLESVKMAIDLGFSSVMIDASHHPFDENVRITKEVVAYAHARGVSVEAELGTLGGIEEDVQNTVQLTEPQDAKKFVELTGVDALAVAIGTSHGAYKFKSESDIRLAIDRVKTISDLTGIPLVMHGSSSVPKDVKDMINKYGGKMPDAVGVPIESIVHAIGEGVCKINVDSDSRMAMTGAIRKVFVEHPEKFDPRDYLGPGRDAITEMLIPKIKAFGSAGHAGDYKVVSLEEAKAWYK
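40 nM FBPA preincubated 10 min at RT with compound (up to 57.5 uM final), then substrate plus GAPDH/TPI/NAD/arsenate coupling and diaphorase/resazurin added. Fluorescence read after 20 min at RT, 525/598 nm.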
Vaccinia mCherry – vaccinia inhibition (mCherry reporter); Vaccinia virus mCherry reporter infection, fluorescence; Potency, µM (titrated, usually from 36.5 µM), actives largely listed as inhibitors; hit rate 0.63% among 310,000; AID 720579; calls by dose curve; tested in A549 cells; further: nearly all actives have a fitted effect of over 35% in size
HCMV antiviral – human cytomegalovirus inhibition; activity change, negative = inhibition, % at 57.5 µM; hit rate 4.5% among 410,000; AID 1259415; HFF cells, HCMV-luciferase reporter, 72 h; stronger effect = lower value; in the data active means activity change below about -60%; inconclusive means no clear call, values can overlap the other calls; inactive means above about -39%
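Two-dose cell screen: HFF monolayers treated with compounds and infected with luciferase-expressing HCMV at 1 PFU/cell, 72 h at 37C, then lysed for luciferase measurement.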
Of the large screens only hits and unclear results are named; the others gave an inactive call; ! = a repeat was not active. An excerpt weighted towards active compounds, which were near 7.5% of everything screened. Unless noted, the call rests on the fitted dose curve; in most records, active means well fitted curve in the direction sought with a large enough effect; inconclusive means small, poorly fitted or top-dose-only effect, or another doubt; inactive means no such curve, though single readings can be large; an effect the other way counts as inactive or inconclusive.

COc1ccc(N2CCN(C(=O)c3ccc(CS(=O)(=O)c4ccc(Br)cc4)o3)CC2)cc1	HCMV antiviral -83.8! (no result: Giardia FBPA inh)
CCc1ccc(S(=O)(=O)c2cn(CC(=O)Nc3cccc(C)c3)c3ccc(Cl)cc3c2=O)cc1	none (no result: HCV inhibitor, Giardia FBPA inh)
CC(C)(C)c1nc2ccc(NS(=O)(=O)c3ccc(F)c(F)c3F)cc2[nH]1	Giardia FBPA inh inconclusive, HCMV antiviral -66
C[C@@H]1CN(Cc2cn(C)nc2-c2cccc(Cl)c2)C[C@H](C)O1	none
Cc1nn(-c2ccccc2)c(Cl)c1C(=O)NNC(=O)c1ccccc1O	HCV inhibitor 10µM (no result: Vaccinia Venus, Giardia FBPA inh, Vaccinia mCherry)
Oc1[nH]c2ccc(Br)cc2c1N=NC(=S)Nc1ccc(F)cc1	HCV inhibitor inconclusive, Vaccinia mCherry inconclusive
Cc1ccccc1C(=O)NC(=S)Nc1ccccc1C(=O)O	none
CN1CCN(c2ccc(NC(=O)c3ccc([N+](=O)[O-])o3)cc2Cl)CC1	HCV inhibitor 22.4µM, Vaccinia Venus inconclusive, Vaccinia mCherry 12.6µM, HCMV antiviral -100.6
CCOc1ccc(C(C)=O)cc1COC(=O)c1ccc2c(c1)NC(=O)CS2	HCV inhibitor 3.55µM, FMDV inh inconclusive (no result: Vaccinia Venus, Giardia FBPA inh, Vaccinia mCherry)
CC(C)C[C@@H](CN1CCCC1CN1C(=S)NC[C@@H]1Cc1ccc(O)cc1)N1C[C@H](Cc2ccccc2)N(CC2CCCCC2)C1=S (some centres undefined)	HCV inhibitor 22µM, FMDV inh inconclusive, Vaccinia Venus inconclusive, HCMV antiviral -71 (no result: Giardia FBPA inh)
CCC(=O)Oc1c(Sc2ccc(Cl)cc2)c(C)nn1-c1ccccc1	HCMV antiviral -94 (no result: HCV inhibitor, Giardia FBPA inh)
COc1ccc(C(=O)Nc2nc3ccc(S(=O)(=O)N4CCCC4)cc3s2)cc1	none (no result: HCV inhibitor, Giardia FBPA inh)
COc1ccc(S(=O)(=O)N[C@@H](CSCc2ccccc2)C(=O)O)cc1	none (no result: Giardia FBPA inh)
NS(=O)(=O)c1ccc(CCNc2nn3c(-c4cccc(OC(F)(F)F)c4)cnc3s2)cc1	FMDV inh 22µM, Vaccinia Venus inconclusive, Vaccinia mCherry inconclusive, HCMV antiviral -98 (no result: HCV inhibitor, Giardia FBPA inh)
COc1ccc(-c2csc(NC(=O)CS(=O)(=O)c3ccccc3)n2)cc1OC	FMDV inh inconclusive (no result: HCV inhibitor, Giardia FBPA inh)
COc1ccc(NC(=O)[C@H](C)NC(=O)C2CCN(S(=O)(=O)c3ccc(C)cc3)CC2)cc1OC	HCMV antiviral inconclusive
Clc1ccc(-n2ncc3c(N4CCCCCC4)ncnc32)cc1	FMDV inh inconclusive, HCMV antiviral -79.4
CCOC(=O)C1CCN(C(=O)CCn2c(=O)[nH]c3ccccc3c2=O)CC1	none (no result: Vaccinia Venus, Vaccinia mCherry)
CCCCCCSc1cccc(-c2nc3ccccn3c2NCc2ccccc2)c1	FMDV inh 25µM, HCMV antiviral -65! (no result: Giardia FBPA inh)
O=c1c2ccccc2[nH]c(=S)n1Cc1cccs1	HCMV antiviral -68
C[C@H]1CN([C@@H](C)CO)C(=O)c2cccc(NS(=O)(=O)c3ccc(F)cc3)c2O[C@H]1CN(C)S(=O)(=O)c1cn(C)cn1	none (no result: Giardia FBPA inh)
O=c1[nH]c(=S)[nH]c2nc[nH]c12	none (no result: HCV inhibitor, FMDV inh, Giardia FBPA inh, HCMV antiviral)
COC(=O)CC1(c2cccc3ccccc23)C(=O)c2ccccc2C1=O	HCV inhibitor inconclusive, Vaccinia Venus 2.8µM (no result: Vaccinia mCherry)
CC(C)Cn1c(=O)c(C(=O)N/N=C/c2cccc(F)c2)c(O)c2ccccc21	HCV inhibitor 20µM, HCMV antiviral inconclusive
O=C(CCc1ccc(S(=O)(=O)NC2CCCCC2)cc1)Nc1ccccc1	HCMV antiviral -69
Cc1ccc(Cn2nnc3c(=O)[nH]c(C4CCN(S(=O)(=O)c5ccccc5F)CC4)nc32)cc1	HCV inhibitor inconclusive
COC(=O)C1CCN(Cc2ccc3c(c2)CN(C(=O)C(C)N2CCOCC2)CCO3)CC1 (centres undefined)	none (no result: HCV inhibitor, Giardia FBPA inh, HCMV antiviral)
COc1ccc(CC(=O)OCC(=O)NCc2ccccc2Cl)cc1OC	none (no result: Vaccinia Venus, Vaccinia mCherry)
CCCCC(=O)NC(c1ccc(OC)cc1)c1ccc2cccnc2c1O (centres undefined)	Vaccinia Venus inconclusive, Vaccinia mCherry 10µM, HCMV antiviral -98 (no result: HCV inhibitor, Giardia FBPA inh)
Cn1cc(/C=C/c2ccc3ccccc3n2)c2ccccc21	none (no result: HCV inhibitor, FMDV inh, Giardia FBPA inh, HCMV antiviral)
COc1ccc(-c2csc(C3=C(O)CN(Cc4ccc(Cl)cc4)C3=N)n2)cc1OC	HCV inhibitor 11.2µM
Cc1cccc(-n2ncc3c2CCCC3NC(=O)c2ccc[n+]([O-])c2)c1C (centres undefined)	HCV inhibitor 13µM, HCMV antiviral inconclusive (no result: Vaccinia Venus, Vaccinia mCherry)
CCOC(=O)c1c(NC(=O)c2ccco2)sc2c1CCCCC2	HCV inhibitor inconclusive, HCMV antiviral inconclusive (no result: FMDV inh)
